# The panel holds about 83,000 compounds, 20% with a hit somewhere; the sample as a whole holds those more often.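 Cells were grown in 96-well plates and exposed to the test compound at a single concentration for 48 hours; results are reported as percent growth, with values below 10 considered active.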 A number with no mark means an inactive call. Calls of active or inactive are those of the source.
# What was measured:
# Assay in all cases: NCI-60 one-dose screen, 48 h (100 = growth as untreated, 0 = no growth, -100 = all killed)
# Settings in all cases: 10 µM unless noted
# SR leukemia = tested on: SR leukemia
# RPMI-8226 leukemia = tested on: RPMI-8226 leukemia
# OVCAR-8 ovarian = tested on: OVCAR-8 ovarian
# OVCAR-5 ovarian = tested on: OVCAR-5 ovarian
# OVCAR-4 ovarian = tested on: OVCAR-4 ovarian
# SK-OV-3 ovarian = tested on: SK-OV-3 ovarian
# IGROV1 ovarian = tested on: IGROV1 ovarian
# OVCAR-3 ovarian = tested on: OVCAR-3 ovarian
# HS 578T breast = tested on: HS 578T breast
# NCI/ADR-RES ovarian = tested on: NCI/ADR-RES ovarian
# T-47D breast = tested on: T-47D breast
# BT-549 breast = tested on: BT-549 breast
# MDA-MB-435 melanoma = tested on: MDA-MB-435 melanoma
# SW-620 colon = tested on: SW-620 colon
# MCF7 breast = tested on: MCF7 breast
# HCT-116 colon = tested on: HCT-116 colon
# HCC-2998 colon = tested on: HCC-2998 colon
# KM12 colon = tested on: KM12 colon
Structure (SMILES),growth (SR leukemia),growth (RPMI-8226 leukemia),growth (OVCAR-8 ovarian),growth (OVCAR-5 ovarian),growth (OVCAR-4 ovarian),growth (SK-OV-3 ovarian),growth (IGROV1 ovarian),growth (OVCAR-3 ovarian),growth (HS 578T breast),growth (NCI/ADR-RES ovarian),growth (T-47D breast),growth (BT-549 breast),growth (MDA-MB-435 melanoma),growth (SW-620 colon),growth (MCF7 breast),growth (HCT-116 colon),growth (HCC-2998 colon),growth (KM12 colon)
CCOC(=O)c1c(C)nc2c(c1N)CC(=O)N2Cc1cc(OC)c(OC)c(OC)c1,20.7%,40.9%,61.9%,93%,51.3%,57.2%,53.1%,23.5%,65.1%,17.6%,28.7%,48.7%,4.24% (active),33.4%,26.9%,20.5%,65.6%,
CN1CCN(c2ccc(NC(=O)c3cncnc3Nc3ccc4c(ccn4Cc4cccc(F)c4)c3)cc2)CC1,10.9%,46.1%,34.9%,65.5%,66.2%,97.4%,77.1%,80.8%,68.3%,75.8%,48.8%,85.6%,-79.7% (active),5.18% (active),12.8%,13.1%,61.6%,46.7%
CCOC(=O)C/C(=N\Nc1cc(=O)[nH]c2ccc(Cl)cc12)C(=O)OCC,47%,57.2%,110%,98.9%,107%,123%,97.6%,110%,94.9%,95.8%,102%,99.3%,102%,93.8%,96.5%,100%,97.4%,
COc1cc2cc(NCc3ccc(OC(F)F)cc3)nc(C)c2cc1OC,53.1%,42.5%,71.3%,56.1%,74.2%,57.6%,48.2%,77%,77.6%,56.3%,71.1%,71.8%,68.4%,47.9%,86.1%,37.3%,78.2%,82.8%
CN1CCN(Cc2cc(NC(=O)c3cccc(C#Cc4cccc5[nH]nc(N)c45)c3)cc(C(F)(F)F)c2)CC1,-28.7% (active),11.2%,41%,36.1%,24.8%,81.6%,11.1%,64.1%,22.3%,50.8%,49%,46%,-21.4% (active),-45.2% (active),-23.4% (active),-86.8% (active),-70.9% (active),13.7%
O=P(O)(O)OCC1OC(n2cnc3c(NCc4ccccc4)ncnc32)C(O)C1O (centres undefined),41.7%,29.5%,11.5%,57.7%,25.5%,9.33% (active),1.31% (active),-66.7% (active),28.2%,29.7%,22.1%,-18.8% (active),25.4%,24.5%,27.6%,7.45% (active),29.9%,
C#CC#CC#CC#CC#CC#CC#CC#CC[C@H]1OC[C@@H](COC(=O)O[C@@H](C(=O)O[C@H]2C[C@@]3(O)[C@@H](OC(=O)c4ccccc4)[C@@H]4[C@]5(OC(C)=O)CO[C@@H]5C[C@H](O)[C@@]4(C)C(=O)[C@H](OC(C)=O)C(=C2C)C3(C)C)[C@@H](NC(=O)c2ccccc2)c2ccccc2)O1,25.9%,26%,59.7%,47%,68.3%,61.7%,49.2%,22.6%,44.3%,108%,53.4%,53.2%,-47.8% (active),42.4%,33.7%,18%,48.3%,
CCCCNC1=C(OCC)C(=O)c2ccccc2C1=O,112%,88.1%,101%,150%,94.3%,119%,115%,98.3%,84.2%,97.3%,89.6%,76.5%,96.8%,104%,76.3%,80.3%,95.1%,93.7%
COc1cc2ncnc(Nc3ccc(F)c(Cl)c3)c2cc1OCC(=O)N1CCN(c2ccc(F)cc2)CC1,79%,98.8%,107%,60.6%,82%,88.1%,46.9%,83.4%,89.3%,82.7%,75.2%,101%,96.5%,101%,83.8%,88.7%,98.1%,
O=C1Nc2ccc(F)cc2/C1=N/c1nnc(Sc2ccccc2)s1,61%,55.7%,89.7%,113%,95%,97.1%,80.2%,97.3%,94.4%,85.3%,61.5%,105%,99.7%,91.9%,22.2%,99.3%,104%,88%
Cc1ccc(-c2nc(C#N)c(S(=O)(=O)NCCO)o2)cc1,-7.78% (active),1.81% (active),64.7%,94.5%,86.9%,95.7%,65.1%,41.3%,107%,81%,43.1%,64.7%,68.5%,33.8%,37.9%,51.6%,98.1%,
N#CC(C#N)N=Nc1ccc(Cl)cc1Cl,48.1%,50.8%,94%,104%,71.4%,77%,89.5%,62%,103%,103%,24.3%,94.8%,111%,87.3%,73.6%,66.1%,109%,101%
N=c1c2c(=N)n3c(nc2nc2n1-c1ccccc1Sc1ccccc1-2)sc1cc(Cl)ccc13,25.9%,14.5%,26.5%,92.2%,8.65% (active),49.6%,38.7%,7.88% (active),32%,30.1%,6.16% (active),42.2%,21.1%,32.4%,-2.03% (active),10.7%,-18.6% (active),19.9%
COc1ccc2[nH]cc(-c3nc(-c4cn(C)c5ccncc45)cs3)c2c1,-11.2% (active),-40.3% (active),-9.37% (active),103%,24.1%,112%,-38.5% (active),117%,101%,62.1%,92.1%,85.1%,64.7%,-56.9% (active),-39.4% (active),-83.8% (active),-38.9% (active),-31.8% (active)
O[C@@H](c1cc(C(F)(F)F)nc2c(C(F)(F)F)cccc12)[C@H]1CCCCN1,8.64% (active),68.9%,76.7%,77.7%,62.6%,82.7%,51.7%,63.1%,58.2%,61.9%,43.1%,66.1%,73.1%,73.7%,36.3%,36.1%,80.5%,
O=C1/C(=C/c2ccccc2[N+](=O)[O-])COc2ccc(O)cc21,22.2%,3.29% (active),6.3% (active),-19% (active),15.6%,77.7%,-0.209% (active),7.73% (active),5.1% (active),2.55% (active),18%,26.7%,-34.2% (active),-57.8% (active),10.9%,-13.8% (active),29%,25.4%
Cc1nc2sc(C(=O)Nc3ccc(Cl)cc3)c(N)c2cc1C(O)c1ccccc1 (centres undefined),11%,15.5%,49.7%,59.6%,64.9%,51.3%,53.9%,5.14% (active),26.8%,25.8%,40.8%,59.2%,-12.6% (active),25.1%,21.1%,25.9%,62.5%,21.7%
